According to PubChem BioAssay (NCATS):
Where “and” joins values, the source holds several entries; their conditions need not be identical. Identical values can stand only once. Records with an inconclusive call do not appear. Calls of active or inactive are those of the source. Calls come from the whole dose curve; as a rule, active = well fitted inhibition curve with a large enough effect; inconclusive = small, poorly fitted or top-dose-only effect; inactive = flat fitted curve, though single readings scatter.

Tests used:
Experiment in all cases: qHTS profiling for inhibitors of Plasmodium falciparum proliferation (AID 504749); note: nearly all actives have a fitted effect of over 60% in size
Conditions in all cases: P. falciparum in erythrocytes, SYBR Green DNA, 72 h; series mostly up to 28.7 µM
[1] = test system: CP297
Outline: (§1)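 Each compound contacts P. falciparum-infected red blood cells for 72 h at 37 C; lysis buffer (Tris, EDTA, saponin, Triton X, SYBR Green I) is added and fluorescence measured next morning; values normalized to controls.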

[2] = test system: CP305
Outline: as §1

[3] = test system: CP315
Outline: as §1

[4] = test system: CP325
Outline: as §1

[5] = test system: CP329
Outline: as §1

[6] = test system: CP335
Outline: as §1

[7] = test system: DFO2036
Outline: as §1

[8] = test system: DIV14
Outline: as §1

[9] = test system: DIV17
Outline: as §1

[10] = test system: DIV30
Outline: as §1

[11] = test system: Dd2
Outline: as §1

[12] = test system: ECU
Outline: as §1

[13] = test system: FAB9
Outline: as §1

[14] = test system: GB4
Outline: as §1

[15] = test system: HB3
Outline: as §1

[16] = test system: ICS
Outline: as §1

[17] = test system: JCK
Outline: as §1

[18] = test system: N140
Outline: as §1

[19] = test system: P93_24
Outline: as §1

[20] = test system: P94_40
Outline: as §1

Measured: Potency
Potency is the fitted concentration of half-maximal effect.

CCCCCCCCCCCC[N+](C)(C)CCOc1ccccc1
active: [1] 13.5 µM | [2] 8.49 µM | [3] 15.1 µM | [4] 9.53 µM | [5] 13.5 µM | [6] 6.01 µM | [7] 5.01 µM | [8] 5.36 µM | [9] 8.49 µM | [10] 13.5 µM | [11] 3.55 µM | [12] 5.01 µM | [13] 7.94 µM | [14] 5.36 µM | [15] 6.31 µM | [16] 2.24 µM | [17] 12.6 µM | [18] 7.94 µM | [19] 4.47 µM | [20] 4.47 µM

CCC1(c2ccccc2)CCC(=O)NC1=O (centres undefined)
active: [16] 11.2 µM
not listed: [9] | [14] | [15] | [19]
inactive: all other assays above

C[C@H]1C(=O)O[C@@H]2CCN3CC=C(COC(=O)[C@](C)(O)[C@]1(C)O)[C@H]23
inactive: all assays above

COP(=S)(OC)Oc1ccc(Sc2ccc(OP(=S)(OC)OC)cc2)cc1
inactive: all assays above

CC(C)C(Br)C(=O)NC(N)=O (centres undefined)
inactive: all assays above

O=C(O)c1nn(Cc2ccc(Cl)cc2Cl)c2ccccc12
inactive: all assays above

CC[n+]1c(-c2ccccc2)c2cc(N)ccc2c2ccc(N)cc21
active: [1] 169 nM and 478 nM | [2] 84.9 nM and 379 nM | [3] 478 nM and 1.69 µM | [4] 95.3 nM and 379 nM | [5] 107 nM and 426 nM | [6] 84.9 nM and 239 nM | [7] 89.1 nM and 251 nM | [8] 53.6 nM and 107 nM | [9] 53.6 nM and 151 nM | [10] 426 nM and 1.9 µM | [11] 20 nM and 100 nM | [12] 141 nM and 447 nM | [13] 79.4 nM and 89.1 nM | [14] 75.7 nM and 169 nM | [15] 126 nM and 316 nM | [16] 44.7 nM and 126 nM | [17] 79.4 nM and 282 nM | [18] 141 nM and 316 nM | [19] 63.1 nM and 158 nM | [20] 70.8 nM and 355 nM

CC(C)(C)OC(=O)c1ncn2c1[C@@H]1CCCN1C(=O)c1c(Br)cccc1-2
not listed: [9] | [16]
inactive: all other assays above

C[C@]12CC[C@H]3[C@@H](CC=C4C[C@@H](O)CC[C@@]43C)[C@@H]1CC[C@@H]2O
inactive: all assays above

CCN(Cc1ccc(Cl)nc1)/C(=C/[N+](=O)[O-])NC
inactive: all assays above

CC(C)NCC(O)c1ccc(N)c(C#N)c1 (centres undefined)
inactive: all assays above

CCNc1nc(Cl)nc(NCC)n1
inactive: all assays above
